Source: PubChem BioAssay (Tox21)
Several values for one entry are separate records, joined by “and”; a condition that tells them apart may be missing. Identical values can stand only once. A number with no mark means an inactive call. Results filed as inconclusive are left out. A call without a number means that no potency is given here. Activity calls are given as the source filed them. Unless noted, the call rests on the fitted dose curve; in most records, active means well fitted curve in the direction sought with a large enough effect in the repeat runs; inconclusive means weak or mixed curves; inactive means no such curve, though single readings can be large; an effect the other way counts as inactive or inconclusive.

Assays:
[1] = qHTS assay to identify small molecule agonists of the estrogen receptor alpha (ER-alpha) signaling pathway in the presence of an antagonist - cell viability counter screen (AID 1259386);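 further: cells exposed to compounds for 22 h at 37 °C before the viability read; nearly all actives have a fitted effect of over 30% in size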; further: potency means the concentration at half of the fitted maximal effect
Summary of the method: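 Cell viability in VM7Luc4E2 cells (endogenous full-length ER-alpha) measured by CellTiter-Fluor fluorescence in the same wells as the luciferase screen. Cells pre-cultured 5 days in charcoal-stripped serum, then treated 22 h with compounds at 15 concentrations plus 10.0nM ICI-182,780.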

[2] = biological target: Progesterone receptor (Homo sapiens) (UniProt P06401); assay: qHTS assay to identify small molecule agonists of the progesterone receptor (PR) signaling pathway (AID 1346784; calls by dose curve; further: nearly all actives have a fitted effect of over 30% in size)
Summary of the method: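 Agonist qHTS: compounds pinned onto 3,000 PR-UAS-bla HEK 293T cells per well in charcoal-stripped serum medium, 16hr at 37C, then beta-lactamase activity measured by LiveBLAzer FRET fluorescence after 2 hours at room temperature.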

[3] = biological target: Progesterone receptor (Homo sapiens) (UniProt P06401); assay: qHTS assay to identify small molecule antagonists of the progesterone receptor (PR) signaling pathway (AID 1346795; active means well fitted inhibition curve with a large enough effect in the signal ratio in the repeat runs, not every such curve was filed as active; the % refers to the signal ratio; further: potency means the concentration at half of the fitted maximal effect)
Summary of the method: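 Antagonist mode with agonist R5020 at 1 nM final and 16 hr incubation at 37C. Reporter was beta-lactamase driven by UAS in HEK293T (PR-UAS-bla), 2% charcoal-stripped serum; signal from LiveBLAzer FRET substrate, 2 hr at room temperature.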

[4] = qHTS assay to identify small molecule antagonists of the TGF-beta/Smad signaling pathway - cell viability counter screen (AID 1346824); further: nearly all actives have a fitted effect of over 50% in size
Summary of the method: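 SBE-bla HEK 293T cells, incubated overnight, then compound plus 0.25 ng/mL TGF-beta1 (stock added) for 5 hr at 37 C. Viability was read in the same wells by CellTiter-Glo luminescence after 30 min at room temperature.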

[5] = qHTS assay to identify small molecule agonists of the TGF-beta/Smad signaling pathway - cell viability counter screen (AID 1346829); further: top concentration of the series differs between compounds; nearly all actives have a fitted effect of over 45% in size
Summary of the method: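 After overnight seating at 37 C and 5% CO2, reporter cells got compounds for 5 hr and FRET substrate for 2 hr; cell viability then came from CellTiter-Glo luminescence.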

[6] = qHTS assay to identify small molecule agonists of the TGF-beta/Smad signaling pathway (AID 1346859; active means well fitted activation curve with a large enough effect in the signal ratio in the repeat runs, not every such curve was filed as active; the % refers to the signal ratio; further: series mostly up to about 77 µM)
Summary of the method: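 Fluorescence (ex 405 nm; em 460 and 530 nm) was read 2 h after LiveBLAzer FRET substrate at RT. The preceding compound treatment of overnight-plated SBE-bla HEK293T cells lasted 5 h at 37 C.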

[7] = biological target: Thyrotropin-releasing hormone receptor (Homo sapiens) (UniProt P34981); assay: qHTS assay to identify small molecule antagonists of the thyrotropin-releasing hormone receptor (TRHR) signaling pathway (AID 1346877; active means well fitted inhibition curve with a large enough effect in the repeat runs, not every such curve was filed as active; further: series mostly up to about 51 µM)
Summary of the method: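 TRHR-expressing HEK293 cells loaded with calcium dye for 2 h at 37 C; compounds pre-incubated 5 min at room temperature before TRH challenge at 1 nM final. Intracellular calcium fluorescence read kinetically for 3 min; 15 concentrations in triplicate.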

[8] = biological target: Thyrotropin-releasing hormone receptor (Homo sapiens) (UniProt P34981); assay: qHTS assay to identify small molecule agonists of the thyrotropin-releasing hormone receptor (TRHR) signaling pathway (AID 1346891; calls by dose curve; further: series mostly up to about 58 µM)
Summary of the method: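 Agonist-mode intracellular calcium readout: kinetic fluorescence over 3 min at 1 s intervals after compound addition to TRHR-HEK293 cells (18 h seeded, 2 h dye-loaded at 37 C). Fifteen concentrations, triplicates.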

[9] = Human pregnane X receptor (PXR) small molecule agonists, qHTS cell viability counter screen (AID 1346977); further: nearly all actives have a fitted effect of over 50% in size; further: potency means the concentration at half of the fitted maximal effect
Summary of the method: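 Same-well viability read: CellTiter-Fluor added after 23 hr compound exposure, fluorescence measured 1 hr later. Cells were PXR-Luc HepG2 seeded at 2,000/well in 5% charcoal-stripped FBS medium, rested 5 hr before dosing at 37 C.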

[10] = Caspase-3/7 induction in HepG2 cells by small molecules, qHTS assay (AID 1346978); further: nearly all actives have a fitted effect of over 15% in size
Summary of the method: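 Wild-type HepG2 cells, 2,000/well, settled 5 hr at 37 C and 5% CO2, then compound-treated for 17 hr; caspase-3/7 activity read by luminescent Caspase-Glo 3/7 after 30 min at room temperature.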

[11] = Caspase-3/7 induction in CHO-K1 cells by small molecules, qHTS assay (AID 1346980); further: nearly all actives have a fitted effect of over 15% in size
Summary of the method: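 Wild-type CHO-K1 cells exposed to compounds for 17hr at 37 C, 5% CO2. Caspase-3/7 activity then measured by Caspase-Glo 3/7 luminescence after 30min at room temperature.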

[12] = Caspase-3/7 induction in HepG2 cells by small molecules, qHTS cell viability counter screen (AID 1346981); further: nearly all actives have a fitted effect of over 30% in size; further: potency means the concentration at half of the fitted maximal effect
Summary of the method: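 Wild-type HepG2 cells, 2,000/well, settled 5 hr at 37 C, 5% CO2 before compound addition. Viability read by CellTiter-Fluor fluorescence, reagent added after 16 hr compound exposure, then 1 hr at 37C, in the same wells as the caspase read.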

[13] = biological target: Nuclear receptor subfamily 1 group I member 2 (Homo sapiens) (UniProt O75469); assay: Human pregnane X receptor (PXR) small molecule agonists, qHTS assay (AID 1346982); further: nearly all actives have a fitted effect of over 35% in size; further: potency means the concentration at half of the fitted maximal effect
Summary of the method: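 PXR-Luc HepG2 reporter cells (CYP3A4-driven luciferase) in 5% charcoal-stripped FBS medium, plated 5 h before compound addition, then treated 24 h at 37C. Luciferase read by ONE-Glo luminescence after 30 min at room temperature.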

[14] = biological target: Acetylcholinesterase (Homo sapiens) (UniProt P22303); assay: Acetylcholinesterase (AChE) small molecule antagonists: colormetric cell-based qHTS assay (AID 1347395; calls by dose curve; further: nearly all actives have a fitted effect of over 30% in size; further: potency means the concentration at half of the fitted maximal effect)
Summary of the method: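 Colorimetric readout: DTNB quantifies thiocholine from acetylthiocholine hydrolysed by endogenous AChE of SH-SY5Y cells (2,000/well, plated overnight). Compound pretreatment 30 min, substrate incubation 90 min, both 37 C.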

[15] = qHTS assay to identify small molecule antagonists of the progesterone receptor (PR) signaling pathway - cell viability counter screen (AID 1346798); further: nearly all actives have a fitted effect of over 50% in size; further: potency means the concentration at half of the fitted maximal effect
Summary of the method: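 Cytotoxicity read as CellTiter-Glo luminescence (30 min, room temperature) in the same wells as the beta-lactamase readout. HEK293T PR-UAS-bla cells in charcoal-stripped 2% FBS received compound and R5020, then 16 h at 37C, 5% CO2.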

[16] = qHTS assay to identify small molecule agonists of the progesterone receptor (PR) signaling pathway - cell viability counter screen (AID 1346799; calls by dose curve; further: nearly all actives have a fitted effect of over 45% in size; further: potency means the concentration at half of the fitted maximal effect)
Summary of the method: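 Cytotoxicity measured by CellTiter-Glo luminescence (30 min, RT) in the same wells as the PR beta-lactamase agonist read. Those HEK293T cells had 16 h compound treatment at 37 C in 2% charcoal-stripped FBS medium.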

[17] = Caspase-3/7 induction in CHO-K1 cells by small molecules, qHTS cell viability counter screen (AID 1346979); further: nearly all actives have a fitted effect of over 35% in size; further: potency means the concentration at half of the fitted maximal effect
Summary of the method: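 Cytotoxicity counter screen: CellTiter-Fluor added to compound-treated wild-type CHO-K1 cells at 16 h (37C, 5% CO2), fluorescence measured 1 h later; same wells as caspase-3/7 measurement.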

[18] = biological target: Nuclear receptor subfamily 1 group I member 2 (Rattus norvegicus) (UniProt Q9R1A7); assay: Rat pregnane X receptor (rPXR) activation by small molecules, qHTS assay (AID 1346983); details: rPXR luciferase reporter cells, One-Glo luminescence, 24 h; max activation: hits give high values; further: nearly all actives have a fitted effect of over 20% in size
Summary of the method: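 Cell-based rPXR activation assay: rPXR cells, 2,000 per well, rested 5hr at 37 C, then exposed to compounds in DMSO for 24 hr at 37 C. Luciferase activity read by One-Glo luminescence after 30 min at room temperature.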

[19] = biological target: Nuclear receptor subfamily 1 group I member 2 (Homo sapiens) (UniProt O75469); assay: CYP3A4 induction through human pregnane X receptor (PXR) by small molecules, qHTS assay (AID 1346984); further: nearly all actives have a fitted effect of over 40% in size
Summary of the method: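 DPX-2 HepG2 cells carrying a PXR response element and CYP3A4-promoter luciferase construct, treated with compounds 24 hr at 37C. Then P450-Glo CYP3A4 Luciferin-IPA substrate (3uM final) for 3 hr at 37C, One-Glo added, luminescence read.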

[20] = biological target: Nuclear receptor subfamily 1 group I member 2 (Homo sapiens) (UniProt O75469); assay: Human pregnane X receptor (PXR) activation by small molecules, qHTS assay (AID 1346985); further: nearly all actives have a fitted effect of over 40% in size
Summary of the method: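 DPX-2 cells (HepG2 co-transfected with a PXR response element and a CYP3A4-promoter luciferase construct) were seeded at 2,000 per well, rested 5 hr at 37C, then exposed to DMSO-dissolved compounds for 24 hr. Activation was read as luciferase luminescence.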

Chain of Progesterone receptor (Homo sapiens) (P06401 whole entry, looked up): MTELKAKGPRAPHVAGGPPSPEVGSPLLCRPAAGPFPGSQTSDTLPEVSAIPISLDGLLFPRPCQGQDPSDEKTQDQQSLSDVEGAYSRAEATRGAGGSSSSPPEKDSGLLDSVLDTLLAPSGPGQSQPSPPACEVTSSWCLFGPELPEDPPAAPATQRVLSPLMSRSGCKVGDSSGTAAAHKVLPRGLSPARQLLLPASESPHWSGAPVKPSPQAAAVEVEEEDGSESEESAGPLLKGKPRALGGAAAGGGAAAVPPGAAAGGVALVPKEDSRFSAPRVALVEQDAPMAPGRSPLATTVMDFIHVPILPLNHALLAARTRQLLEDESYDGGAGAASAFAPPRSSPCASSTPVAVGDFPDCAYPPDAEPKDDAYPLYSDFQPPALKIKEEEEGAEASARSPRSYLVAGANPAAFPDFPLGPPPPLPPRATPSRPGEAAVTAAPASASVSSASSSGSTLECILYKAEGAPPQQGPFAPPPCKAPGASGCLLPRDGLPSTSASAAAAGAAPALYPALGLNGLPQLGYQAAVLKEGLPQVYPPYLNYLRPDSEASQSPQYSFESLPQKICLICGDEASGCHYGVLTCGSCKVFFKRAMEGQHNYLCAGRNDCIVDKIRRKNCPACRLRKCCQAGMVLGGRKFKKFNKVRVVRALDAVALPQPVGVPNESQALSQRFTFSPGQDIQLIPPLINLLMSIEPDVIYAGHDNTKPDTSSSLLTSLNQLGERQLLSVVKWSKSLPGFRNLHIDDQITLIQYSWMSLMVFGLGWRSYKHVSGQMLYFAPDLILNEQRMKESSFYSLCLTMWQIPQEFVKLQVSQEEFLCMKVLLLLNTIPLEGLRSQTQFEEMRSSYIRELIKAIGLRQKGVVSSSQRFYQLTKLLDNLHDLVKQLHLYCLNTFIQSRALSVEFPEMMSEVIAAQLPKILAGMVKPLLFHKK
Chain of Nuclear receptor subfamily 1 group I member 2 (Homo sapiens) (O75469 whole entry, looked up): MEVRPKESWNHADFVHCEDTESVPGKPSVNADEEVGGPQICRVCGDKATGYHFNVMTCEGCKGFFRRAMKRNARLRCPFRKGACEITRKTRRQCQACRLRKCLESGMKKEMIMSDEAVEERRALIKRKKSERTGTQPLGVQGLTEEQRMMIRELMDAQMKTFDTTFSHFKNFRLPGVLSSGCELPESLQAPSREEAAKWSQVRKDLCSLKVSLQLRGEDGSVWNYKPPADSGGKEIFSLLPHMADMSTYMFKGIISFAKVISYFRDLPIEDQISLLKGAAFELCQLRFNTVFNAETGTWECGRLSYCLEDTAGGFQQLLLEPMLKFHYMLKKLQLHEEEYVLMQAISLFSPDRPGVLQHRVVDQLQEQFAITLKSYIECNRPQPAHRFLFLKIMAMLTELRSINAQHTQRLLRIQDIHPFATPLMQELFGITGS
Chain of Thyrotropin-releasing hormone receptor (Homo sapiens) (P34981 whole entry, looked up): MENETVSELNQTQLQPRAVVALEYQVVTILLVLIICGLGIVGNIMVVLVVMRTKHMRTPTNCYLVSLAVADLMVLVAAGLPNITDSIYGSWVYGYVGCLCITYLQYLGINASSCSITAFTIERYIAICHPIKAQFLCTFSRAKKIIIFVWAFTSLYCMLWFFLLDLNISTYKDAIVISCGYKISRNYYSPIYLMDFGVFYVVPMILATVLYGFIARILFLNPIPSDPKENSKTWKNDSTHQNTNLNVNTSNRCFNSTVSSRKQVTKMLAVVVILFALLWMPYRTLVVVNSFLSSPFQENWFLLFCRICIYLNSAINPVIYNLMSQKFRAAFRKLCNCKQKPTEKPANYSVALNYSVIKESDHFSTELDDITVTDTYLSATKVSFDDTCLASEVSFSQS
Chain of Acetylcholinesterase (Homo sapiens) (P22303 whole entry, looked up): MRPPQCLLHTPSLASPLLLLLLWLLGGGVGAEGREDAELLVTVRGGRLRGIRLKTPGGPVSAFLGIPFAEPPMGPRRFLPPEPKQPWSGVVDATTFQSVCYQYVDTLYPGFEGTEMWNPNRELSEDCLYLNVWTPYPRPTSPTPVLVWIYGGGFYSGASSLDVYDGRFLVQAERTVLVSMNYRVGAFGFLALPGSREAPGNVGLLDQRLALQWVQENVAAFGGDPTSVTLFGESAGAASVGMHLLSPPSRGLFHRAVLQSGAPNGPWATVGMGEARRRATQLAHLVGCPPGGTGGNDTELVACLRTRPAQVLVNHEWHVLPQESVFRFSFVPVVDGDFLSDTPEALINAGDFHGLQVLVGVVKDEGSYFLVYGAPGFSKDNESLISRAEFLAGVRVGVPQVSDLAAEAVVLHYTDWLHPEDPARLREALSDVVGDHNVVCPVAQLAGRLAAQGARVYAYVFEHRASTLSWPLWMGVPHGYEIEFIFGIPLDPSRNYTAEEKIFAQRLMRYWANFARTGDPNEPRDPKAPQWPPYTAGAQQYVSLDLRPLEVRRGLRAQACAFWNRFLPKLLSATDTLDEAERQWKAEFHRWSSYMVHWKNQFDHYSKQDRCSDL
Chain of Nuclear receptor subfamily 1 group I member 2 (Rattus norvegicus) (Q9R1A7 whole entry, looked up): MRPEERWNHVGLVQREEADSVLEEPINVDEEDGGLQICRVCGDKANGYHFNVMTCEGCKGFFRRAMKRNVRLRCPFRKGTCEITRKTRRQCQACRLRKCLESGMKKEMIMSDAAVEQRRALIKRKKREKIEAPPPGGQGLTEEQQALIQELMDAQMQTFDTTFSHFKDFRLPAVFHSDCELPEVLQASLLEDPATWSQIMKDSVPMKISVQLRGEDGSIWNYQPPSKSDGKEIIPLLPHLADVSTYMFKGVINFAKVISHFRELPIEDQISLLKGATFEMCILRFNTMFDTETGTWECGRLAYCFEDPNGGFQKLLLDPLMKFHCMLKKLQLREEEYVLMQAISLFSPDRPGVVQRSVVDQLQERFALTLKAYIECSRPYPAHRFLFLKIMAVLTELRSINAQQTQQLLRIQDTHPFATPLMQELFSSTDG

Row | SMILES | Potency [1] | Potency [2] | Potency [3] | Potency [4] | Potency [5] | outcome [6] | Potency [7] | Potency [8] | Potency [9] | Potency [10] | Potency [11] | Potency [12] | Potency [13] | Potency [14] | Potency [15] | Potency [16] | Potency [17] | max activation [18] [%] | Potency [19] | Potency [20]
1 | O=[N+]([O-])c1ccc(Oc2ccc(C(F)(F)F)cc2[N+](=O)[O-])cc1 | inactive | inactive | 7.7 µM (active) | inactive | inactive | inactive | inactive | inactive | inactive | inactive | inactive | inactive | 17.2 µM (active) | inactive |  |  |  |  |  | 
2 | CC(=[OH+])/C=C(/C)[O-].CC(=[OH+])/C=C(\C)[O-].CC(=[OH+])/C=C(\C)[O-].[Al] | inactive | inactive |  | inactive | inactive | inactive |  |  |  | inactive | inactive | inactive | inactive | inactive | inactive | inactive | inactive |  |  | 
3 | COc1ccc([N+](=O)[O-])cc1O | inactive | inactive | inactive |  | inactive | inactive | inactive | inactive | inactive | inactive | inactive | inactive | inactive | inactive |  | inactive | inactive |  |  | 
4 | CCC(C)(C)C(=O)OC1=C(c2ccc(Cl)cc2Cl)C(=O)OC12CCCCC2 | inactive | inactive | inactive | inactive |  | inactive | inactive | inactive |  | inactive | inactive | inactive |  | inactive |  | inactive | inactive |  |  | 
5 | Cc1c(Cl)c(=O)oc2cc(OP(=O)(OCCCl)OCCCl)ccc12 | inactive | inactive | 7.5 µM (active) | inactive | inactive |  |  |  | inactive | inactive | inactive | inactive | 11.9 µM (active) | 3.89 µM (active) |  |  |  | 8.02 | inactive | 
6 | CC1(C)[C@H](C(=O)O[C@H](C#N)c2cccc(Oc3ccccc3)c2)[C@@H]1/C=C(\Cl)C(F)(F)F | inactive | inactive |  |  | inactive | inactive | inactive | inactive | inactive | inactive | inactive | inactive | 3.57 µM (active) and 2.43 µM (active) | inactive | inactive | inactive | inactive |  |  | 
7 | Nc1c(Oc2ccccc2)cc(O)c2c1C(=O)c1ccccc1C2=O | 26.6 µM (active) | inactive |  |  | inactive | inactive | inactive | inactive |  | inactive | inactive | 18.8 µM (active) | 10.6 µM (active) | inactive | inactive | inactive | 26.6 µM (active) |  |  | 
8 | CC(C)(C)c1ccc(CSc2cnn(C(C)(C)C)c(=O)c2Cl)cc1 | 2.43 µM (active) | inactive |  | inactive | inactive | inactive | inactive | inactive | 0.122 µM (active) | inactive | inactive |  | inactive | inactive | inactive |  | 0.0172 µM (active) |  |  | 
9 | CCOP(=O)(NC(C)C)Oc1ccc(SC)c(C)c1 (configuration not stated) | inactive | inactive |  | inactive | inactive | inactive | inactive | inactive |  | inactive |  |  | 7.7 µM (active) | 58.6 µM (active) |  |  |  |  |  | 
10 | CCCCCCCCCCCCBr | inactive | inactive |  | inactive | inactive | inactive | inactive | inactive | inactive | inactive | inactive | inactive | inactive | inactive |  |  | inactive |  |  | 
11 | C[C@H]1O[C@@H](O[C@H]2[C@@H](O)C[C@H](O[C@H]3[C@@H](O)C[C@H](O[C@H]4CC[C@@]5(C)[C@H](CC[C@@H]6[C@@H]5CC[C@]5(C)[C@@H](C7=CC(=O)OC7)CC[C@]65O)C4)O[C@@H]3C)O[C@@H]2C)C[C@H](O)[C@@H]1O | inactive | inactive |  |  |  |  | inactive | inactive |  | inactive | inactive | inactive | inactive | inactive | 38.8 nM (active) and 94.4 nM (active) | 77.4 nM (active) and 237 nM (active) | inactive |  |  | inactive
12 | COc1cccc(C(=O)CCN[C@@H](C)[C@H](O)c2ccccc2)c1 | inactive | inactive |  | inactive | inactive | inactive | inactive | inactive | 29.8 µM (active) | inactive | inactive | inactive | inactive |  |  |  | 26.6 µM (active) |  |  | 
13 | O=c1oc2ccccc2c(O)c1Cc1c(O)c2ccccc2oc1=O | inactive | inactive |  | inactive | inactive | inactive |  |  |  | inactive | inactive | inactive |  | inactive |  |  | inactive | -3.67 |  | 
